Pf Dd2 growth – Plasmodium falciparum Dd2 growth inhibition | 4.3% of 120,000 active | P. falciparum Dd2 growth, SYBR Green, 72 h | Potency, µM (series often up to 28.9 µM), for the others: at the top dose activity, negative = inhibition, most hits filed as inhibitors | AID 1347417; active = well fitted inhibition curve with a large enough effect;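 note: plate controls were DMSO vehicle for no effect and reference drug for full effect; nearly all actives have a fitted effect of over 65% in size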
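Readout: SYBR Green fluorescence, 485 nm excitation, 535 nm emission, after ~16 h lysis at 37C. Before that, Dd2-infected red cells (2.5% hematocrit) grew 72 h with compound, 29 uM top final concentration.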
* hit, by the source's call; i = inactive; [ ] = another dose, or the depositor's remark. The sample as a whole holds a higher share of hits than the screen did. Potency is the fitted concentration of half-maximal effect.

SMILES | Pf Dd2 growth
CS(=O)(=O)N1CCCC1c1noc(CCC(=O)NC2CCS(=O)(=O)C2)n1 (configuration not stated) | 0.4%
c1ccc(CO[C@H]2COCCN(c3nc4ccccc4s3)C2)cc1 | 0.1%[44.1 µM]
CN(Cc1ccccc1)C(=O)[C@@H]1Cc2nc[nH]c2CN1Cc1ccc(C(=O)O)cc1 | 4.8%[44.1 µM]
CCc1ccc(NC(=O)CSc2nc(-c3ccccc3)no2)cc1 | 2.51µM*
Cc1ccc(OC2(C(=O)N[C@H]3CCc4ccccc43)CCNCC2)cc1 | 7.94µM*
Cc1ccc(Cn2nnc3c(=O)[nH]c(C4CCN(C(=O)Cc5ccccc5F)CC4)nc32)cc1 | -27.2%
CCOC(=O)C1CCCN(C(=O)Cn2ncc3c(C)n(Cc4ccc(Cl)cc4)c(C)c3c2=O)C1 (configuration not stated) | -17.7%
COc1ccc(OCc2nc(C3CN(C(=O)c4cccn4C)C3)no2)cc1 | i
CCOC(=O)c1c(C)oc2ncnc(N3CCN(c4cccc(Cl)c4)CC3)c12 | 2.0%
COc1ccc(CN2Cc3[nH]nc(-c4ccccc4OC)c3CC2=O)cc1 | -29.1%[44.1 µM]
COc1ccc(OC)c(CNC(=O)c2c(C)oc3ncn(CC(C)C)c(=O)c23)c1 | 10µM*
CN(Cc1cccnc1)C(=O)[C@H]1CN(Cc2ccccc2)C[C@H]1C(=O)O | i
Cc1noc(C)c1CCC(=O)N1CCc2nn(CC#N)c(=O)n2CC1 | i
CCOCCn1c(=O)[nH]c2cc(C(=O)N(C)Cc3ccncc3C)ccc21 | 11.6%
COc1ccc(CCNC(=O)c2ccc3c(c2)ncn3-c2ccc(C(C)C)cc2)cc1OC | 11.2µM*
CCCCN(C)CC(O)Cn1cc(/C=C/C(=O)c2ccc(OCC)cc2)c2ccccc21 (configuration not stated) | 3.55µM*
Cc1ncc2c(c1CNC(=O)c1cccc(OC(F)F)c1)CCNC2 | -11.7%
CC1(C)[C@H]2CC[C@@H](CNC(=O)c3cc(F)ccc3Br)[C@@H]1C2 | -28.5%[44.1 µM]
COc1ccc2cc3cc(C(=O)NCc4ccccc4OC)oc3nc2c1 | i
CC(=O)N(Cc1cccnc1)c1nc2c(C)c(C)ccc2s1 | i
CCCCc1cc(C[C@H]2CNCC[C@H]2CC(=O)NCc2ccccc2)no1 | -13.1%[44.1 µM]
Cc1cc(C)c2nc(N(Cc3cccnc3)C(=O)c3cccs3)sc2c1 | 10µM*
O=C(CCc1ccccc1)C(=O)N1CCCN2CCC[C@H]2C1 | i
COC(=O)c1c(-c2ccc(Cl)cc2)noc1N1CCN(c2cccc(C(F)(F)F)c2)CC1 | 7.08µM*
COc1ccc(CC(=O)Nc2ccc3ncnc(N4CCCCC4)c3c2)c(Cl)c1 | -22.0%
SMILES | Pf Dd2 growth
Cc1ccc(S(=O)(=O)N2CCN(Cc3cc(=O)n4nc(-c5ccccc5Cl)sc4n3)CC2)cc1 | 15.1%
COCCC(=O)N1CC(F)(F)C[C@H]1c1nc(C2CC2)no1 | 1.2%
Cc1cc(Cl)ccc1OCC(=O)N1[C@@H]2CC[C@H]1CC(NC(=O)c1ccncc1)C2 (some centres not stated) | i
Cc1ccc2cc3cc(C(=O)N(C)c4ccccc4C)oc3nc2c1 | 11.2µM*
COc1ccccc1NC(=O)CC(c1cc(OC)c(OC)c(OC)c1)N1Cc2ccccc2C1=O (configuration not stated) | i
CCc1ocnc1C(=O)N1C[C@H]2OC(=O)N(CCCN3CCOCC3)[C@H]2C1 | -0.5%
O=C1CCC2(C(=O)NCC3CC3)CCCC=C2N1c1ccccc1 (configuration not stated) | -22.1%
COc1cccc(NC(=O)Nc2cc(-c3cn4cccnc4n3)ccc2C)c1 | i
CC(C)c1ccc(NC(=O)c2ccc(F)c(S(=O)(=O)N3CCCC3)c2)cc1 | -23.6%
CN(C)C[C@@H]1CN(c2ncccn2)C[C@H]1NC(=O)c1ccnn1C | 15.0%
COCCn1nc2n(c1=O)CCN(Cc1scnc1C)CC2 | -0.8%
Cc1ncc2c(c1CNC(=O)c1sccc1S(N)(=O)=O)CCNC2 | -3.5%
COc1cccc(-c2cc(-c3c(C)noc3C)cc3c2C(=O)N(C)C3=O)c1OC | i
CCC(=O)N1CCc2cc(Br)cc(S(=O)(=O)CCC(=O)Nc3ccccc3C)c21 | 1.7%
CCO[C@H]1CN(C(=O)CCCc2nc(-c3ccccc3OC)no2)C[C@@H]1O | -22.2%
CCN(CC)C(=O)C(C)[C@@H]1CC[C@@]2(C)CC[C@H](NC(C)=O)[C@@H](C)[C@@H]2[C@H]1O (some centres not stated) | -19.2%[44.1 µM]
Cc1ccn2c(Nc3ccc(F)cc3)c(-c3ccc(C)o3)nc2c1 | 10µM*
COc1ccc2c(c1)CCN=C2C[C@H]1CN(C(=O)NC2CCCCC2)CC[C@H]1CC(=O)O | -16.6%
O=C(Nc1ccc(C2(C(=O)NCc3cccc(Cl)c3)CCC2)cc1)C1CC1 | -9.3%
COc1cc(OC)cc(-c2cc3nc(C)c(CCC(=O)Nc4ccccc4OC)c(C)n3n2)c1 | i
Cc1cc(S(=O)(=O)N2CCN(C3CCN(Cc4ccccn4)C3=O)CC2)ccc1Cl (configuration not stated) | -2.5%
COc1ccc(C(=O)NCCn2cc(SCc3cc(C)ccc3C)c3ccccc32)cc1 | -17.8%
COc1ccc(-c2nc3c(c(SCc4ccc(Br)cc4)n2)Cc2c(CO)cnc(C)c2O3)cc1 | 1.12µM*
Cn1cc(S(=O)(=O)c2ccccc2)c(=O)c2cc(F)c(N3CCN(c4ccccc4)CC3)cc21 | 7.08µM*
Cc1ccccc1Oc1ncccc1CNC(=O)C(C)(C)n1cccc1 | -5.5%
SMILES | Pf Dd2 growth
O=C(CCCc1c[nH]c2ccccc12)N1CCc2c(nc3cc(-c4ccccc4)[nH]n3c2=O)C1 | -20.4%
O=C(O)C[C@@H]1CCN(C(=O)c2ccco2)C[C@@H]1CCN1CCN(c2cccc(C(F)(F)F)c2)CC1 | i
COc1ccc(-c2nc(C)nc3c2CN([S+](=O)([O-])c2cccc(OC)c2)CC3)cc1 | -6.6%
O=C(Cc1ccc(F)cc1)N1CCC(N2CC3CCCN3C2=O)CC1 (configuration not stated) | 16.5%
CCCCNC(=O)C1c2ccccc2C(=O)N(CCOC)C12CCCCC2 (configuration not stated) | -13.3%
CCOc1ccc(S(=O)(=O)c2cn(CC)c3ccc(F)cc3c2=O)cc1 | -1.8%
COc1cccc(NC(=O)Nc2cccc(-c3cn4cccnc4n3)c2)c1 | i
COc1ccccc1CN1CCN2C(=O)N(C3CCOCC3)C[C@H]2C1 | 6.8%[44.1 µM]
CC1=C[C@@H](CNC(=O)C2CC2)[C@H](C(C)C)C[C@H]1Cc1nc2ccccc2n1C | i
CC(C)c1nc2c(c(-c3ccc(Cl)cc3)n1)CCN(CC1CC1)CC2 | -18.0%
CCn1ccc(C(=O)N2CCC3(CC2)NCc2ccccc2-n2ccnc23)n1 | i[5.79 µM]
COc1ccc(Nc2ncc(C(=O)Nc3cccc(Cl)c3)c3ccccc23)cc1 | i
O=C(NCCc1ccc(Cl)cc1)c1ccc2c(c1)N(Cc1c(F)cccc1Cl)C(=O)CS2 | i
CCOc1ccc(NC(=O)c2c(NCc3sccc3C)sc3c2CCCCC3)cc1 | 11.2µM*
COC[C@H]1CCCN1Cc1cn(-c2ccccc2)nc1-c1ccc(OC)cc1F | 10µM*
Cc1ccc(-n2ncc(C(=O)N3CCN(c4ccccn4)CC3)c2C2CCN(C(=O)OC(C)(C)C)CC2)cc1 | 18.1%
